# Hits are enriched below; roughly 0.82% of the tested compounds scored in any of these assays.
# Y pestis TopoI – inhibitors of Yersinia pestis topoisomerase I; Y. pestis Topo-I cleavage product accumulation, plate reader; AID 504884; 0.064% of 360,000 active; activity, % at 10 µM; in the data active means activity above about 50%, passing the limit was not always enough; inconclusive means no clear call, values can overlap the other calls
# FadD28 binding – M. tuberculosis FadD28 bisubstrate binding inhibition | FadD28 bisubstrate probe binding, fluorescence polarization | inhibition, % at 12.5 µM | 0.22% of 360,000 active; in the data active means inhibition above about 8.5%, passing the limit was not always enough; inconclusive means no clear call, values can overlap the other calls
# BioA inh-1 – inhibitors of Mycobacterium tuberculosis BioA enzyme; 0.096% of 360,000 active; purified M. tuberculosis BioA enzyme, plate reader; AID 602481; inhibition, % at 9.99 µM; in the data active means inhibition above about 40%; inconclusive means no clear call, values can overlap the other calls
# Mtb UGM inh – blocks M. tuberculosis UGM enzyme; P9WIQ1; purified UGM, fluorescence polarization probe displacement; inhibition, % at 10 µM; 0.06% of 320,000 active; AID 504406; in the data active means inhibition above about 10%, passing the limit was not always enough; inconclusive means no clear call, values can overlap the other calls
# RecA intein inh – blocks M. tuberculosis RecA intein splicing; cell-free RecA intein splicing, fluorescence; inhibition, % (test concentration not listed); 0.75% of 290,000 active; AID 2221; in the data active means inhibition above about 30%; inconclusive means no clear call, values can overlap the other calls;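 further: 0% = vehicle wells and 100% = reference inhibitor control wells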
# Rv3671c protease – inhibits the M. tuberculosis serine protease Rv3671c | P9WHR9 | inhibition, % at 5.96 µM | 0.048% of 320,000 active | AID 2606; in the data active means inhibition above about 38%;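 further: extracellular domain of Rv3671c used as enzyme; 0% = enzyme with DMSO and 100% = no enzyme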
# Target sequence (P9WHR9 whole entry, looked up, the tested form may be a part): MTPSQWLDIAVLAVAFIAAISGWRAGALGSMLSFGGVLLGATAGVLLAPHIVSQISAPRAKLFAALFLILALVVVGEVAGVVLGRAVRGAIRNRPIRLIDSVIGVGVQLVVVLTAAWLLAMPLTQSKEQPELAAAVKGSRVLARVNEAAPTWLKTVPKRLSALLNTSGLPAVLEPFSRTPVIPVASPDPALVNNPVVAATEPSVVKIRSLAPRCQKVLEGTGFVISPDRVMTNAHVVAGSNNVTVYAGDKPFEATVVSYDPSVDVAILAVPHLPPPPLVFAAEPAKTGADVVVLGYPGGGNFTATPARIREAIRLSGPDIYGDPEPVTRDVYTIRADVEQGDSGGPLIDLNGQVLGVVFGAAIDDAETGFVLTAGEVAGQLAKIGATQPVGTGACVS
# BioA inh-2 – Mtb BioA enzyme inhibition; shares compounds with BioA inh-1; purified BioA enzyme, plate reader, dose response; max activity, %; 310 tested, under 10 active;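 further: top concentration of the dilution series was 10 µM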
# HepG2 cytotox – HepG2 viability loss; max activity, %; 310 tested, under 10 active; AID 651898; shares compounds with BioA inh-1; HepG2 cytotoxicity, plate reader
# NIH3T3 tox 5 – NIH3T3 viability loss. shares compounds with BioA inh-1. NIH3T3 cytotoxicity, plate reader. activity change, negative = cytotoxicity, % at 26 µM. 310 tested, under 10 active
# * marks the source's active call; other numbers are inactive results; i = inactive; ? = inconclusive; . = not tested or not shown; [ ] = another dose, or the depositor's remark. Unless noted, how the calls were made is not given here.
SMILES,Y pestis TopoI,FadD28 binding,BioA inh-1,Mtb UGM inh,RecA intein inh,Rv3671c protease,BioA inh-2,HepG2 cytotox,NIH3T3 tox 5
O=C(CSc1nc2c(c(=O)n1-c1ccc(Cl)cc1)SCC2)N1CCOCC1,4,-4,56*,1,0,-5,-7,-6,-4
CC(CNC(=O)CCCn1ncn2c(cc3occc32)c1=O)c1ccccc1 (centres undefined),10,-3,67*,1,0,0,-9,-13,-5
COc1ccc(C(=O)C2CCCN(C(=O)c3ccc(C(C)=O)s3)C2)c(C)c1 (centres undefined),-3,2,64*,.,-4,.,-10,-7,-8
COc1ccc([N+](=O)[O-])cc1C(=O)NC1CCN(Cc2ccccc2)CC1,-5,-1,79*,0,0,0,5,29,1
C=C(C)n1c(=O)n(Cc2ccccc2C)c2ccccc21,8,-3,48*,0,6,-5,-10,-14,-18
CC(=O)OCCCNc1cc(Sc2ccc(Cl)cc2)c2nonc2c1[N+](=O)[O-],-2,-2,.,-1,25,2,.,.,.
CC(=O)c1ccc(C(=O)N2CCCC(CCC(=O)N(C)CCc3ccccn3)C2)s1 (centres undefined),2,1,66*,-4,6,-3,3,-15,-10
COc1ccccc1C(=O)N1C[C@H]2[C@@H](c3ccccc31)[C@@H](CO)N2C(=O)C1CCCC1,.,.,-5,.,.,.,.,.,.
Cn1nnc2cc(C(=O)Nc3cccnc3)ccc21,3,-4,55*,-2,0,2,-7,25,2
O=C(Nc1ccc2snnc2c1)N1CCOCC1,0,-1,65*,0,0,2,-5,15,1
CN1c2ccc(-c3cccc(F)c3)cc2[C@H]2[C@H](CCN2C(=O)c2ccc3c(c2)OCO3)[C@H]1CO,.,.,99*,.,.,.,-5,i,-3[23.5 µM]
O=C(Cc1ccc(Cl)cc1)Nc1cccc(S(=O)(=O)N2CCCCC2)c1,18,-1,0,-4,.,-29,.,.,.
Cc1cc(C(=O)NC2CC(C)(C)Cc3c2cnn3-c2cccc(F)c2)nn1C (centres undefined),28,0,69*,-1,.,-7,-9,-9,-8
Cc1ccc(OC(=O)c2ccc(C)c([N+](=O)[O-])c2)cn1,5,-5,-2,-1,13,-6,.,.,.
CCOC(=O)c1c(C)[n+](-c2ccc(C)cc2)c(CC)c2cc(OC)c(OC)cc12,2,-1,77*,-2,-2,-4,-9,13,-3
CCc1nn(CCCC(=O)N(C)Cc2ccccc2)c(=O)c2cc3occc3n12,18,0,50*,-1,4,4,-10,-20,-13
CCCNC(=O)N(C)C[C@H]1Oc2cc(-c3cncnc3)ccc2S(=O)(=O)N([C@@H](C)CO)C[C@H]1C,.,.,-1,.,.,.,.,.,.
CCCc1cc(=O)oc2c3c(cc(OCC(=O)NCCCn4ccnc4)c12)OC(C)(C)CC3,12,-1,43*,-1,0,3,-6,8,-6
CCCN1C[C@@H](C)[C@@H](OC)CN(C)C(=O)c2cc(NC(=O)c3ccccc3F)ccc2OC[C@H]1C,.,.,-1,.,.,.,.,.,.
CNC(=O)C[C@H]1CC[C@@H]2[C@H](COC[C@@H](O)CN2C(=O)Nc2ccc3c(c2)OCO3)O1,.,.,50*,.,.,.,-8,i,-4
COc1ccc(S(=O)(=O)Nc2ccc3c(c2)C(=O)N([C@@H](C)CO)C[C@@H](C)[C@@H](CN(C)C(=O)Nc2ccccc2)OCCCC[C@H](C)O3)cc1,.,.,-8,.,.,.,.,.,.
CC(=O)c1ccc(N2CCN(c3ncccn3)CC2)c([N+](=O)[O-])c1,3,-3,67*,-2,6,-13,-2,-9,-1
C[C@@H]1CCCCO[C@@H](CN(C)C(=O)CCC(F)(F)F)[C@H](C)CN([C@H](C)CO)C(=O)c2cc(NS(=O)(=O)c3ccc(Cl)cc3)ccc2O1,.,.,2,.,.,.,.,.,.
CCN(Cc1ccc(OC)c(F)c1)C(=O)C1CCCO1 (centres undefined),2,0,0,-1,0,0,.,.,.
C[C@@H]1CN([C@H](C)CO)S(=O)(=O)c2ccc(Br)cc2O[C@H]1CN(C)Cc1ccccc1,.,.,-1,.,.,.,.,.,.
SMILES,Y pestis TopoI,FadD28 binding,BioA inh-1,Mtb UGM inh,RecA intein inh,Rv3671c protease,BioA inh-2,HepG2 cytotox,NIH3T3 tox 5
CC(C)n1c(N2CCN(C(=O)c3cccs3)CC2)nc2ccccc21,12,2,42*,2,.,1,5,24,3
C[C@H]1CN([C@@H](C)CO)C(=O)c2cc(NC(=O)c3ccncc3)ccc2O[C@H]1CN(C)S(=O)(=O)c1cccs1,.,.,11,.,.,.,.,.,.
O=C(O)c1cc(-c2ccc(/C=N/Nc3ccc([N+](=O)[O-])cn3)o2)ccc1Cl,-5,1,.,.,.,.,.,.,.
Cc1[nH]n(-c2ccccc2)c(=O)c1C(=O)c1cccc(F)c1,-5,1,.,1,24,-9,.,.,.
CCN(CC)C(=O)CSc1n[nH]c(=O)n1CCc1ccccc1,-3,-4,0,-2,-2,7,.,.,.
CCNC(=O)C[C@@H]1CC[C@@H]2[C@H](COC[C@H](O)CN2Cc2ccccc2F)O1,.,.,-3,.,.,.,.,.,.
CN1c2ccc(-c3cccc(C#N)c3)cc2[C@H]2[C@H](CCN2C(=O)CC2CC2)[C@H]1CO,.,.,65*,.,.,.,17,i,3[23.5 µM]
Cc1ccc(-c2nnc(N3CCN(C(=O)CSc4ncn[nH]4)CC3)c3ccccc23)cc1,23,-3,52*,4,.,0,-8,6,-1
Cc1ccc(-n2nc3c(N4CCC(C(=O)N5CCN(C)CC5)CC4)nnc(C)c3c2C)cc1,11,-1,35,-2,-4,2,.,.,.
O=C(Nc1ccc2snnc2c1)N1CCN(c2ccccc2)CC1,4,-1,75*,-1,1,1,-8,16,1
CC(=O)N(C)C[C@@H]1Oc2ncc(-c3ccccc3C)cc2C(=O)N([C@@H](C)CO)C[C@H]1C,.,.,-1,.,.,.,.,.,.
COc1cccc(NC(=O)CCC2CCN(C(=O)c3ccc(C(C)=O)s3)CC2)c1,19,-4,72*,5,-2,9,2,-13,0
Fc1ccc2[nH]c3c(NCCN4CCOCC4)ncnc3c2c1,-3,-2,54*,0,-1,-10,5,?,?
O=C(O)CCCCCN1C(=O)/C(=C/c2cn(-c3ccccc3)nc2-c2cccs2)SC1=S,8,-3,.,.,.,.,.,.,.
C[C@@H]1CN([C@H](C)CO)C(=O)Cc2cc(NC(=O)CCCCCC(=O)Nc3ccccc3N)ccc2O[C@H]1CN(C)S(=O)(=O)c1cccs1,.,.,3,.,.,.,.,.,.

# Screening results (PubChem)
